Bioassay records: PubChem BioAssay, National Center for Advancing Translational Sciences (NCATS)
Marburg entry inh: blocks Marburg virus binding to or entry into cells; Marburg virus pseudotyped entry inhibition, cell reporter; Potency, µM (doses to about 37.8 µM), for inactives: at the top dose activity change, negative = inhibition, actives largely listed as inhibitors; actives 1.8% (n = 300,000); calls by dose curve; tested in HEK293 cells; further: potency means the concentration at half of the fitted maximal effect
LASV entry inh: inhibitors of Lassa virus binding or cell entry; Lassa virus pseudotype entry inhibition, cell reporter; AID 540256; actives 1.2% (n = 300,000); Potency, µM (doses to about 37.9 µM), for inactives: at the top dose activity change, negative = inhibition, actives largely listed as inhibitors; calls by dose curve; tested in HEK293 cells; further: potency means the concentration at half of the fitted maximal effect; nearly all actives have a fitted effect of over 50% in size
HCMV inh: inhibitors of human cytomegalovirus. activity change, negative = inhibition, % at 57.5 µM. HFF cells, HCMV-luciferase reporter, 72 h; hits give low values. AID 1259415. actives 4.5% (n = 410,000); in the data active means activity change below about -60%; inconclusive means no clear call, values can overlap the other calls; inactive means above about -39%
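Inhibition of viral replication was scored as loss of reporter luminescence in HFFs infected with HCMV-luciferase (MOI 1 PFU/cell) for 72 h; compounds tested at 2 doses, normalized to buffer and Salinomycin controls.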
Pf growth 96h: inhibits malaria parasite growth, 96 h; Potency, µM (titrated, usually from 28.7 µM), for inactives: at the top dose activity change, negative = inhibition, hits mostly inhibitors; P. falciparum luciferase reporter growth, 96 h; AID 504834; actives 6.9% (n = 320,000); further: potency means the concentration at half of the fitted maximal effect
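Plates of compound plus infected erythrocytes (2% hematocrit, 0.05% parasitemia final) incubate 96 hours, 37 C, 5% CO2. Detection reagent added; reduced luminescence from the parasites' luciferase reporter flags inhibition.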
Pf growth 48h: P. falciparum growth inhibition at 48 hours (one generation); AID 504832; Potency, µM (series often up to 28.7 µM), for inactives: at the highest dose activity change, negative = inhibition, most hits filed as inhibitors; P. falciparum luciferase growth in erythrocytes, 48 h; actives 5.9% (n = 310,000); further: potency means the concentration at half of the fitted maximal effect
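Luciferase-expressing parasites in RBCs, 2% Hct / 0.1% parasitemia final; RPMI 1640 + 0.5% Albumax; 37 C, 5% CO2, one generation; luminescence read-out, lower signal = inhibition.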
HCV inhibitor: blocks hepatitis C virus. Huh7.5.1 HCVcc-Cre infection, luciferase reporter, 44 h. Potency, µM (titrated, usually from 41.8 µM), without a hit: at the highest dose activity change, negative = inhibition, hits mostly inhibitors. actives 3.4% (n = 340,000); further: potency means the concentration at half of the fitted maximal effect
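Luciferase read-out (15 sec integration) after a 15 min room-temperature substrate step quantifies HCVcc-Cre infection. Cells, 1,000 per well, had compound added 4 h post-plating, then virus at ~0.5 moi, and were cultured 44 h.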
An asterisk follows results filed as active; ? = inconclusive; · = not tested or not shown; + = active, no number; ! = not confirmed by another sample; [ ] = dose if it differs, or a comment. Compounds with a hit are over-represented: about 14% of the library has one in this group of screens. Unless noted, the call rests on the fitted dose curve; in most records, active means well fitted inhibition curve with a large enough effect; inconclusive means small, poorly fitted or top-dose-only effect, or another doubt; inactive means no such curve, though single readings can be large or run the other way. On the % scale 0 is the no-effect control and ±100 the full control effect.

SMILES	Marburg entry inh	LASV entry inh	HCMV inh	Pf growth 96h	Pf growth 48h	HCV inhibitor
COc1ccc(N(CC(=O)NC2CCCCCC2)S(=O)(=O)c2c(C)nn(C)c2C)cc1	-4%	?	-15	?	-24%	-1%
CCn1c(=O)c2sccc2n2c(CCCC(=O)N3CCN(c4ccccc4OC)CC3)nnc12	·	0%[46.1 µM]	?	·	·	·
CCN1CCN(c2cc(C)c3cc(NC(=O)c4cc(Br)ccc4Cl)ccc3n2)CC1	?	?	-72*	·	·	·
CCOC(=O)c1c(NC(=O)c2ccc(S(=O)(=O)N3CCOCC3)cc2)sc2c1CCN(C)C2	?	-4%	-3	?	12µM*	?
Cc1cccc(Nc2nnc(-c3ccc(C(=O)N4C[C@H]5C[C@H](C4)c4cccc(=O)n4C5)cc3)c3ccccc23)c1	?	?	?	3.7µM*	?	?
O=C(CSc1nnc(Nc2ccccc2F)s1)NCC1CCCO1 (stereo not drawn)	?	-1%[46.1 µM]	-7	·	·	-7%
CC(C)(C)NC(=O)NCc1cccnc1	·	·	8	0%	-1%	6%
CCC(=O)N1c2ccccc2CC1C(=O)NCCCN1CCN(c2ccccc2)CC1 (stereo not drawn)	·	18%[46.1 µM]	29	·	·	·
CCCCn1c(SCC(=O)NC2CCCC2)nc2ccccc2c1=O	10%	10%	-12	?	?	1%
CCc1ccc(N2C(=O)Cc3c2nc(N)c(C#N)c3N)cc1	18%	22%[14.3 µM]	98	·	153%	0%
O=C(Cn1cc(S(=O)(=O)N2CCCC2)c(S(=O)(=O)N2CCCC2)c1)Nc1cccc(F)c1	·	24%[46.1 µM]	-13	·	·	·
COc1cc2cnc(-c3ccccc3)cc2cc1OC	·	·	118	·	·	22µM*
O=c1ccn([C@@H]2O[C@H](CNCc3cccn3-c3nccs3)[C@@H](O)[C@H]2O)c(=O)[nH]1	·	·	-4	·	·	·
Brc1ccc(-c2csc(Nc3nc(-c4ccc(Br)cc4)cs3)n2)cc1	-18%[46.1 µM]	-12%[46.1 µM]	-87*	?	?	-29%
CC(C)(C)C(=O)/C(=C/c1ccc(Cl)cc1)n1cncn1	·	·	-102*	136%	15µM*	?
O=C(Nc1ccccc1Cl)C1CCN(c2nc3ccccc3nc2C(F)(F)F)CC1	·	-4%[46.1 µM]	7	·	·	·
CCC1=C(OC(=O)N(CC)CC)N2C(=O)OC(=NCc3ccccc3)[C@]2(C)[C@H]2C1=CC[C@H]1C(=O)N(c3ccccc3)C(=O)[C@H]12	·	·	-27	8.3µM*	7.4µM*	-25%
CCCOC(=O)c1cccc(NC(=O)c2c(-c3ccccc3Cl)noc2C)c1	·	?	8	·	·	·
Oc1ccc(CNc2cccc(C(F)(F)F)c2)c2cccnc12	·	·	·	?	10µM*	·
CC(=O)OC1N=C(c2ccccc2)c2ccccc2NC1=O (stereo not drawn)	15%	30%	-19	15µM*	-25%	17%
CN1C2CCC1CC(NC(=O)c1nn(C)c3ccccc13)C2 (stereo not drawn)	12%	·	·	·	·	·
CCN(CC(=O)NCc1cccs1)C(=O)CCOc1ccccc1C	1%	-6%	-97*	9%	-5%	-7%
CCOc1ccc(N=Nc2ccc(O)c3ncccc23)cc1	?	-20%[46.1 µM]	-87*	-3%	0.74µM*	7.9µM*
NCC[C@H]1CCC[C@H](CCN)N1	-4%	·	·	·	·	·
COc1ccc(/C=C(/NC(=O)c2ccco2)C(=O)N2CCCCCC2)cc1OC	-2%	7%	-18	12µM*	3%	16%
SMILES	Marburg entry inh	LASV entry inh	HCMV inh	Pf growth 96h	Pf growth 48h	HCV inhibitor
C=CCn1c(C(CCCC)CC(O)COCCC)n[nH]c1=S (stereo not drawn)	·	·	-17	-6%	-65%	-3%
COc1cccc(OC)c1-c1nn2c(-c3cc(-c4ccccc4)n[nH]3)nnc2s1	?	?	?	-21%	2.1µM*	?
CCC1(C)NC(=O)N(/N=C/c2ccc(C)s2)C1=O (stereo not drawn)	·	·	-98*	94%	51%	-3%
c1ccc2sc(C3(N4CCCCC4)CCCCC3)cc2c1	7.1µM*	?	·	·	·	·
COc1ccccc1S(=O)(=O)N(C)C[C@H]1OCc2cnnn2CCCC(=O)N([C@H](C)CO)C[C@H]1C	·	·	-20	·	·	·
NC(COCc1ccccc1)c1csc(Nc2ccc(C(=O)c3ccccc3)cc2)n1 (stereo not drawn)	·	·	-14	·	·	·
Cc1nn(C)c(C)c1S(=O)(=O)N(CC(=O)NCc1cccs1)c1ccc(C(C)C)cc1	·	·	-29	9.3µM*	1%	-9%
c1ccc(CN2CCC(Nc3nc(-c4cccnc4)nc4ccccc34)CC2)cc1	10µM*	?	-63*	?	?	?
COc1cccc(OC)c1C(=O)Nc1cc(Cl)ccc1N1CCOCC1	-6%	6%	-11	26%	0%	12%
O=C(CCCN1C(=O)/C(=C/c2cccc(Br)c2)SC1=S)NCCCN1CCOCC1	?	-9%[46.1 µM]	-90*	3.3µM*	?	-14%
Cc1ccc(S(=O)(=O)N2C[C@@H]3CCCC[C@@H]3[C@@H](C)[C@H]2c2cn(Cc3ccccc3)c3ccccc23)cc1	·	·	-97*	·	·	?
CC(C)(C)c1ccc(NS(=O)(=O)c2ccc(N)cc2)cc1	?	?	47	-4%	39%	4%
Cc1ccc(N2C(=O)N(Cc3cccc(Cl)c3)c3ccccc3S2(=O)=O)cc1	·	-27%[46.1 µM]	?	·	·	·
CCOC(=O)C(CC)Sc1nnc2[nH]c(=O)cc(C)n12 (stereo not drawn)	·	7%[46.1 µM]	51	·	·	·
COc1ccc(Cn2c(=O)c3cccnc3n(Cc3cccc(F)c3)c2=O)cc1	?	·	3	·	·	·
